Measured values: ChEMBL document CHEMBL3988442, “University of Dundee, Small-Polar-MMV Screening Library” (2021)
Out of some 69,000 compounds screened, about 420 (0.61%) showed an effect of 50% or more. This is one part of a sample in which strong results are shown more often than they occur.

biological target: T1, Histidine--tRNA ligase (Leishmania infantum) (UniProt A4I591); experiment: Leishmania infantum Histidine tRNA synthetase (LdHisRS); assay type: functional; design: scale not given: in the data most compounds retested in dose-response had high values; conditions: 30 µM
T1 sequence (whole entry): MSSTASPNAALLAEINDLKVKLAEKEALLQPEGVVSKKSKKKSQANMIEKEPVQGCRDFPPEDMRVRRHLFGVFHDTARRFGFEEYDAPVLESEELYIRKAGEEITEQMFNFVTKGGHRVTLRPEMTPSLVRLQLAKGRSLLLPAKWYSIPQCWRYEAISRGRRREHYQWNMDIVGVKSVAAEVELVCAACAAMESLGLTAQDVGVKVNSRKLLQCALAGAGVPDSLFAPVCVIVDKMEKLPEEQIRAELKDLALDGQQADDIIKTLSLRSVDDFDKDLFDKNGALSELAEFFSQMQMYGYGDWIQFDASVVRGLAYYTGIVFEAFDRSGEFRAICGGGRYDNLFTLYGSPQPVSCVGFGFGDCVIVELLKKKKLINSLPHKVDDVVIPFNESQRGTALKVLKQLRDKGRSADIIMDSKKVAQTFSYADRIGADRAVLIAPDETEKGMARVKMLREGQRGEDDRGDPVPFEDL

| Structure (SMILES) | Percent Effect |
| --- | --- |
| COc1cccc(-c2n[nH]c3c2CN(C(=O)c2cc(C)n(C)n2)CC3)c1 | 0% |
| COc1ccccc1CC(=O)N1CC[C@H](O)[C@]2(CCCO2)C1 | 18.8% |
| Cc1nc(C(=O)N2CCN(S(C)(=O)=O)[C@@H]3CS(=O)(=O)C[C@@H]32)cs1 | 18.7% |
| CN(Cc1cccs1)C(=O)c1ccc(=O)n(C)c1 | 11.3% |
| Cc1cc(N2CCC(O)CC2)nc(C2CCCN2C)n1 (stereo unspecified) | 54.9% |
| Cc1cccc(COC[C@@H]2CC[C@H]3[C@H](CCN3Cc3ccco3)O2)n1 | 13.3% |
| CC(C)NC(=O)[C@@H]1CCO[C@@H]2CCN(c3ncccn3)C[C@@H]21 | 11.1% |
| Cc1ncc2c(n1)CN(CC1CCCCO1)CC2 (stereo unspecified) | 25.7% |
| CC(=O)N1CCN(C(=O)Cc2cnc(-c3c(Cl)cccc3Cl)s2)CC1 | -1.1% |
| Cc1cc(C)n(CCCn2cncc2-c2ccc3c(c2)CC(C)N3C)n1 (stereo unspecified) | 64.4% |
| COCCN1CCN(Cc2ccc(C(C)=O)cc2)[C@H]2CS(=O)(=O)C[C@H]21 | 22.2% |
| Cc1oncc1C(=O)N1CC[C@H]2C[C@H](c3ccncn3)O[C@@H]2C1 | 7.27% |
| COc1ccccc1C1CC(=O)Nc2nc(N3CCCCC3)sc21 (stereo unspecified) | 118% |
| CN(C)C(=O)[C@H]1C[C@@H]2CCN(C3CCOCC3)C[C@@H]2O1 | 11.1% |
| O=C(CCO)N1CCC2(CCc3ccc(-c4ccoc4)cc32)CC1 | 22.4% |
| Cn1cc(CN2CCC[C@]3(C(=O)O)CN(c4ncccn4)C[C@@H]3C2)cn1 | 27.8% |
| Cc1nn(C)c(C)c1CCn1cncc1-c1ccc2c(c1)CC(C)N2C (stereo unspecified) | 53.7% |
| Cc1cc2nc(SCC(=O)N3CCCC3)n(-c3ccccc3)c(=O)c2[nH]1 | 51.4% |
| COc1ccc(OC)c(C2CCN(CC(C)(C)N3CCOCC3)C2)c1 (stereo unspecified) | 12.7% |

| Structure (SMILES) | Percent Effect |
| --- | --- |
| CC(C)C(=O)N1CCN(C(=O)c2cc(Cl)no2)[C@H]2CS(=O)(=O)C[C@H]21 | 1.61% |
| CC(C)c1cc(N2CC[C@H](F)C2)n2nccc2n1 | 22.2% |
| COc1ccc(CNCC2CCN(c3ccccc3OC)C2)cc1O (stereo unspecified) | 16.1% |
| CCS(=O)(=O)N1CCO[C@H]2[C@H](OCC3CCCC3)CC[C@@H]21 | 20.8% |
| O=C(NCc1ccoc1)Nc1ccc(CN2CCOC2=O)cc1 | 2.88% |
| Cc1nc(-c2ccc(CC(=O)N3CCN(C(=O)C(C)C)CC3)cc2)cs1 | 63.6% |
| Cc1nnc(SCC(=O)c2cc3c(cc2Cl)NC(=O)C3)s1 | 2.63% |
| CC(=O)N(Cc1noc(C)n1)C1CCN(Cc2ccccc2C#N)C1 (stereo unspecified) | 2.7% |
| Cc1nc(CN2CCc3nc(N4CCCC4)nc(NC(C)C)c3C2)cs1 | 92.3% |
| O=C(O)[C@]12CCCN(Cc3ccsc3)C[C@H]1CN(c1ncccn1)C2 | 10.5% |
| CCCn1nc2c(cc1=O)CN(CCN1CCCC1=O)CC2 | 23.7% |
| CC(C)n1nc2c(cc1=O)CN(Cc1nc(-c3ccco3)no1)CC2 | 2.67% |
| O=C(c1cocn1)N1CC[C@H]2OCC[C@@]2(COc2ncccc2F)C1 | 22.4% |
| CC(C)=CCN1CCN(C(=O)c2snnc2C)[C@H]2CS(=O)(=O)C[C@H]21 | 5% |
| CCn1nnc2c1C(COCCN(C)C)CN(Cc1ccco1)C2 (stereo unspecified) | 1.89% |
| N#Cc1ccc(OC[C@]23COC[C@H]2CN(c2ncccn2)C3)nc1 | 5.56% |
| NCC1Cc2cc(-c3cnccn3)cc(Cl)c2O1 (stereo unspecified) | 11% |
| COc1cccc(CN2CC(=O)N(c3ccccc3C)CC2C)c1OC (stereo unspecified) | 38.5% |
| CC(O)CNC(=O)NCc1ccc(N2CCNC(=O)C2)cc1 (stereo unspecified) | 49.3% |

| Structure (SMILES) | Percent Effect |
| --- | --- |
| O=C(C1=CCCC1)N1C[C@H]2CCC[C@@]2(COCc2ccncc2)C1 | 25.7% |
| CC(C)n1nc2c(cc1=O)CN(CC1CCCCO1)CC2 (stereo unspecified) | 35.6% |
| COc1cc(N2C[C@@H]3COC[C@]3(C(=O)NCc3ccccn3)C2)ncn1 | 5.26% |
| CN(C)CCO[C@H]1CN(C(=O)c2ccc3c(c2)OCO3)[C@@H]2COC[C@H]12 | 13.7% |
| Cc1ccoc1C(=O)N1CC[C@H]2[C@@H]1CCC(=O)N2c1cccnc1 | 23% |
| CC1=C(C#N)C(=O)NC(=O)/C1=C\c1c(C)nn(-c2ccc(C)cc2)c1O | 70.1% |
| Cc1cc(C(=O)Nc2cccn(Cc3ccc(F)cc3)c2=O)on1 | 84.1% |
| Cn1cc(NC(=O)N2CCCC2c2cccnc2)ccc1=O (stereo unspecified) | 100% |
| COC(=O)N1CCCN(C(=O)c2cccc3cccnc23)CC1 | 8.26% |
| Cn1nc2c(cc1=O)CN(Cc1coc(-c3cccs3)n1)CC2 | 97.6% |
| CNC(=O)N1C[C@H]2C[C@H](C(=O)Nc3ccccc3)[C@@H](C1)O2 | 19.6% |
| O=C1N(c2cccc(F)c2)Cc2nc(=O)n(Cc3ccccc3Cl)n21 | 12% |
| CC(C)(C)n1ncc2c1NC(=O)CC2c1c(F)cccc1F (stereo unspecified) | 26% |
| COCCNC(=O)[C@H]1CN(Cc2nccs2)C[C@H]2OCC[C@@H]12 | 15.2% |
| CC1CCN(C(=O)[C@H]2C[C@@H]3CCN(CC4CCOCC4)C[C@@H]3O2)CC1 | 12% |
| CC(C)c1nc2cc(NC(=O)Cn3ccc(=O)[nH]c3=O)ccc2o1 | 14% |
| Cc1ccc(C)c(OC(C)C(=O)NCc2cccnc2)c1 (stereo unspecified) | 0% |
| O=C1NCCO[C@H]2CN(C(=O)Cc3ccco3)CC[C@@H]12 | 18% |
